RAD52 inh – RAD52 DNA annealing inhibitors, primary screen, biochemical, FRET, single point, set 2; DNA repair protein RAD52 homolog (Homo sapiens), P43351; recombinant RAD52 DNA annealing, FRET fluorescence; inhibition, % at 18.7 µM; hit rate 0.46% among 360,000; AID 651710, 2012;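 active means every replicate showing at least 50% inhibition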
PvdQ inh – P. aeruginosa PvdQ acylase inhibitors, primary screen, biochemical, fluorescence, plate reader and imaging, single point. PvdQ acylase [Pseudomonas aeruginosa LESB58]. inhibition, % at 10 µM. hit rate 0.063% among 340,000. purified PvdQ acylase. AID 488965, 2010; in the data active means inhibition above about 30%, passing the limit was not always enough;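 further: 0% = vehicle neutral wells and 100% = reference inhibitor wells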
N-glyco inh – increase of ERlucT glycosylation luciferase signal, primary screen, N-linked glycosylation inhibitor project, D54 ERlucT cells, luminescence, set 2. D54 ERlucT glycosylation luciferase reporter, 24 h; percent of 100 nM tunicamycin response. reporter increase, % at 12.5 µM. hit rate 0.23% among 360,000. AID 588692, 2011;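 active means mean luciferase reporter signal, scaled so untreated is 0 and the glycosylation-blocking control 100, at or above a set limit in every replicate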;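 further: luciferase carries N-glycosylation sites so blocking glycosylation raises the light; 0% = median of neutral control wells and 100% = median of 100 nM tunicamycin wells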
RAD54 branch – inhibitors of human RAD54 branch migration, primary screen, biochemical, fluorescence, single point; RAD54 Holliday junction branch migration, FAM/BHQ fluorescence; inhibition, % at 10.4 µM; hit rate 0.14% among 360,000; AID 602329, 2012; DNA repair and recombination protein RAD54-like (Homo sapiens), Q92698;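 active means mean normalized replicate activity at least 40 and at least half of replicates scoring 40 or more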;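 further: 0% = median of neutral control wells and 100% = median of positive control wells; inhibitors cause a drop in the FAM fluorescence signal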
CFTR F508del cor – F508del CFTR correction, initial screen, CFBE line, single point. AID 720511, 2013. hit rate 0.36% among 350,000. CFBE cells, YFP halide quenching; stimulated with forskolin plus potentiator P3; % fluorescence drop versus neutral controls. activity (quench increase), % at 7.58 µM;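 active means mean added fluorescence quench of at least 8% versus neutral control, with both replicates also reaching 8%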;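 further: cells transiently co-express mutant CFTR-F508del with the halide-sensitive YFP; corrector assay measuring rescue of mutant channel to the surface after 24 h compound exposure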
dFosB act-1 – activators of delta FosB homodimer, primary screen, biochemical, fluorescence polarization, TAMRA-CDK5 oligo, single point | Protein FosB (Mus musculus), P13346 | purified delta FosB; percent of positive-control signal above neutral wells | activation, % at 25 µM | hit rate 0.99% among 340,000;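 active means mean activation above about 17%, with every replicate also reaching it, limit read from the data, passing the limit was not always enough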
Target sequence (P13346 whole entry, looked up): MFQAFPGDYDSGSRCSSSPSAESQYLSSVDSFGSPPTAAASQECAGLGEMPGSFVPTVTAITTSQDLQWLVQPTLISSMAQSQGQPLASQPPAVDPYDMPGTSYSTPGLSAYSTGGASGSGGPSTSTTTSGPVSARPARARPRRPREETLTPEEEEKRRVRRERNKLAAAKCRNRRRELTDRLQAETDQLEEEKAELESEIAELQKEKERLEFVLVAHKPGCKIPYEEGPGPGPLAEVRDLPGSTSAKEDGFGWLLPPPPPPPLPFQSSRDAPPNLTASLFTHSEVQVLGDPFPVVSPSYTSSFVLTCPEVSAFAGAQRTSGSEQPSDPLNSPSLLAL
dFosB act-2 – activators of mouse delta FosB DNA binding, confirmation, biochemical, fluorescence polarization, TAMRA-CDK5 oligo, cherry-picked samples; shares compounds with dFosB act-1; purified delta FosB; normalised: neutral wells 0, positive control 100; 2,400 tested, under 10 active; activation, % at 24.9 µM;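 active means highest replicate activation at or above 34% and every replicate reaching that threshold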;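 further: higher polarization means more probe DNA bound by delta FosB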
Active calls of the source: *; . = no result shown. Sampled rows, rich in hits. Any-hit rate of the full collection: about 1.5%.

SMILES	RAD52 inh	PvdQ inh	N-glyco inh	RAD54 branch	CFTR F508del cor	dFosB act-1	dFosB act-2
Cc1c(Cc2ccc3c(c2)OCO3)sc(NC(=O)c2ccccc2)c1C(N)=O	-18	5	4	-3	-5	39*	2
Cc1ccc(NC(=O)CSc2nc3nc(C)cc(C)c3c(=O)[nH]2)cc1	-8	-17	3	-7	.	22*	4
Cc1noc(C)c1NC(=O)Nc1ccc2c(c1)C(=O)N([C@@H](C)CO)C[C@@H](C)[C@@H](CN(C)C(=O)Nc1ccccc1)OCCCC[C@@H](C)O2	-3	.	.	0	0	.	.
O=c1[nH]c(=O)c2nc(-c3ccc(Cl)cc3)cnc2[nH]1	-17	9	3	3	0	0	.
CC(C)C[C@@H](CN1CCC[C@@H]1CN1C(=O)C(=O)NC[C@@H]1Cc1ccccc1)N1C[C@H](Cc2ccccc2)N(CC2CCCCCC2)C(=O)C1=O	6	3	-2	9	-1	35*	5
C[C@H](CO)N1C[C@H](C)[C@H](CN(C)C(=O)Nc2ccccc2)OCCCC[C@H](C)Oc2ccc(NS(=O)(=O)c3ccccc3)cc2C1=O	-8	.	.	-7	1	.	.
COc1cc(OC)cc(C(=O)Nc2ccccc2-c2nnn(CC(=O)Nc3cc(C)on3)n2)c1	-3	-14	1	-6	3	95*	5
O=C1c2ccccc2C(=O)N1Cc1nc2ccccc2c(=O)n1CCCn1ccnc1	.	4	0	.	.	-13	.
Cc1cccc(-n2nnnc2SCC(=O)N(CC(C)C)c2c(N)n(CC(C)C)c(=O)[nH]c2=O)c1	-5	-9	-1	.	-2	32*	6
CC(C)c1ccc2[nH]c3nc(SCC(=O)NC4CC4)nnc3c2c1	-21	-7	4	.	-7	30*	0
NC(=O)c1cc(-c2ccncc2)nc2ccc(Cl)cc12	-6	-1	0	.	0	-9	.
O=C(Nc1ccc(NC(=O)c2sc3ccccc3c2Cl)cc1Cl)c1ccco1	.	-11	-1	.	.	41*	3
CCc1c(C)c(C#N)c2nc3ccccc3n2c1NCCN(C)C	.	-8	-2	.	.	21*	-2
O=C(CCN1CCN(C(c2ccccc2)c2ccccc2)CC1)N/N=C/c1ccc(O)cc1	.	-7	-3	.	.	5	.
Cc1ccc(-n2nc3c(=O)n(CC(=O)NCCc4ccc(Cl)cc4)nc(C)c3c2C)cc1	-1	7	0	4	2	51*	0
CN1C(=O)c2cc(NC(=O)c3cnccn3)ccc2OC[C@H]2O[C@@H](CC(=O)NC3CCC3)CC[C@@H]21	-7	.	.	1	2	.	.
COc1ccc(Cn2c(=O)[nH]c3cc(C(=O)N4CCN(c5ccccc5F)CC4)ccc3c2=O)cc1	1	-4	2	-7	-1	18*	5
O=C(C[C@@H]1C[C@H]2c3cc(NS(=O)(=O)c4ccc(F)cc4)ccc3O[C@H]2[C@H](CO)O1)N1CCc2ccccc2C1	-7	.	.	-14	-3	.	.
CNc1ccc(C(=O)c2ccccc2C(=O)O)cc1[N+](=O)[O-]	-12	10	-3	.	1	3	.
COc1cccc(/C=C/C(=O)OCC(=O)c2ccc3c(c2)NC(=O)CO3)c1OC	-8	-3	-1	-4	0	-11	.
Cc1cc(N2CCN(C)CC2)nc2ccc(NC(=S)N3CCN(c4ccc(F)cc4)CC3)cc12	-6	-10	-4	-3	-1	-2	.
O=C(Nc1ccc(F)cc1)Nc1ccc(Cl)cn1	.	-13	-1	-1	.	42*	1

Screening data (PubChem)
